An excerpt weighted towards active compounds, which were near 17% of everything screened.
DT40 TDP1 CPT: DT40-hTDP1 cell growth loss with CPT; chicken DT40 Tdp1-/-;hTDP1 cells + 20 nM CPT, ATP luminescence, 48 h; Potency, µM (top dose mostly 46.2 µM), without a hit: at the highest dose activity change, negative = growth inhibition, hits mostly inhibitors; 420,000 tested, 12% active; note: % is set by controls: 0 for no effect and ±100 for the full control effect; nearly all actives have a fitted effect of over 55% in size
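Cell growth measured by CellTiter-Glo luminescence after a minimum 48 h, 37 C compound exposure with 20 nM CPT in Tdp1-knockout DT40 cells stably expressing hTDP1, seeded 400/well; qHTS titration format.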
HepG2 viability: counter-screen for TGF-b inhibitors: cytotoxicity in HepG2 cells; 410,000 tested, 0.76% active; Potency, µM (doses to about 46.1 µM), without a hit: top-dose activity change, negative = cytotoxicity, most hits filed as cytotoxic; HepG2 CAGA-GFP viability, ATP luminescence, 18 h
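CellTiter-Glo luminescence gave cytotoxicity after 18 hours at 37 degrees C. The cells were HepG2 CAGA-GFP in 1% FBS DMEM, stimulated with 500 pg/mL TGF-beta after compound addition. %Activity was normalised to no-cell wells (complete cell-killing) and DMSO (no toxicity), and curves were fitted and classified.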
DT40 TDP1 no CPT: qHTS for Inhibitors of human tyrosyl-DNA phosphodiesterase 1 (TDP1): qHTS in cells in absence of CPT. DT40 Tdp1-/- hTDP1 cells, no CPT, ATP luminescence, 48 h. Potency, µM (highest dose often 46.2 µM), for inactives: at the highest dose activity change, negative = growth inhibition, actives largely listed as inhibitors. 420,000 tested, 15% active. AID 686978, 2013; note: % is set by controls: 0 for no effect and ±100 for the full control effect; nearly all actives have a fitted effect of over 55% in size
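Seeded 400 DT40-hTDP1 cells/well (vehicle DMSO, no 20 nM CPT); pinned compounds; ≥48 hr at 37 °C; CellTiter-Glo luminescence as viability measure.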
HT1080-NT tox: kills 2HG-producing HT-1080-NT fibrosarcoma cells | Potency, µM (titrated, usually from 46.1 µM), inactives show at the top dose activity, negative = less viability, most hits filed as cytotoxic | HT-1080-NT fibrosarcoma viability, CellTiter-Glo ATP luminescence, 48 h | AID 686970 | 360,000 tested, 1.6% active;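 note: NT is the 2HG producing partner of a matched IDH1 knockdown line; 0% = DMSO-treated cells and -100% = media-only wells without cells; nearly all actives have a fitted effect of over 55% in size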
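Fibrosarcoma NT cells, 750 per well in 5% FBS RPMI, were exposed to compound for 48 hours. Viability: CellTiter-Glo luminescence.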
HT1080 IDH1KD tx: toxicity to HT-1080 IDH1 knockdown cells (counter line) | AID 686971 | Potency, µM (highest dose often 46.1 µM), inactives show at the top dose activity, negative = toxicity, actives largely listed as cytotoxic | HT-1080 IDH1 knockdown viability, ATP luminescence, 48 h | 360,000 tested, 2% active;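 note: 0% = DMSO wells and -100% = cell-free medium wells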
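IDH1KD HT-1080 cells, 750/well, RPMI + 5% FBS; compound pinned after 2 h settling; 48 h, 37 °C; CellTiter-Glo luminescence; % activity normalised to DMSO and no-cell wells; curves fitted, classed by r2 and efficacy.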
TGFb inhibitor: inhibitors of TGF-b signaling; 410,000 tested, 1.2% active; Potency, µM (top dose mostly 46.1 µM), without a hit: at the top dose activity, negative = inhibition, actives largely listed as inhibitors; AID 588855; HepG2 CAGA-GFP TGF-b/SMAD3 reporter, GFP fluorescence, 18 h; TGF-beta stimulated, 500 pg/mL final; note: % is set by controls: 0 for no effect and ±100 for the full control effect; nearly all actives have a fitted effect of over 65% in size
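HEPG2 CAGA-GFP reporter cells (1000/well, DMEM with 1% FBS) received compounds, then recombinant TGF-beta at 500 pg/mL final for 18 hours at 37 degrees C. Per-cell GFP summed per well was normalised to unstimulated and stimulated DMSO controls before curve fitting.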
An asterisk follows results filed as active; ? = inconclusive; . = no result shown. Calls come from the whole dose curve; as a rule, active = well fitted curve in the direction sought with a large enough effect; inconclusive = small, poorly fitted or top-dose-only effect, or another doubt; inactive = no such curve, though single readings can be large; an effect the other way counts as inactive or inconclusive. Potency is the fitted concentration of half-maximal effect.

SMILES | DT40 TDP1 CPT | HepG2 viability | DT40 TDP1 no CPT | HT1080-NT tox | HT1080 IDH1KD tx | TGFb inhibitor
COC(=O)c1ccsc1NC(=O)CCS(=O)(=O)c1ccc(Cl)cc1 | ? | -18.2% | 18.4µM* | 5.2% | 0.9% | -13.6%
O=C(Nc1ccccc1N1CCCC1)c1cc2ccccc2o1 | ? | -4.3% | ? | 6.3% | 0.6% | ?
COc1ccc(NC(=O)CC2C(=O)N(c3cccc(OC)c3)C(=O)N2CCC2=CCCCC2)cc1 (configuration not stated) | ? | -5.0% | 23.1µM* | . | . | -27.7%
COc1cc(CNC(=O)c2cc(-c3cc(F)ccc3OCC3CCCO3)n[nH]2)cc(OC)c1 (configuration not stated) | ? | -21.1% | 20.6µM* | 3.0% | 0.0% | -8.6%
CCCCN1C(=N)N([C@@H](CCC)CN2CCC[C@H]2CN2C(N)=NC[C@H]2CC(C)C)C[C@H]1Cc1ccccc1 | ? | -3.4% | ? | 1.5% | -4.1% | 0.4%
Cc1sc2nc(CN3CCCC3)nc(N3CCN(S(=O)(=O)c4cccc(F)c4)CC3)c2c1C | ? | -5.6% | ? | -21.6% | -14.0% | -1.2%
CC1(C(=O)Nc2ccccc2)CCN1C(=O)C1(c2ccc(Cl)cc2)CC1 (configuration not stated) | ? | -2.6% | 3.66µM* | -1.3% | 0.0% | 24.2%
COc1ccc(Nc2cc(C(=O)NCc3cccs3)c3ccccc3n2)cc1 | 1.7% | 9.7% | -14.0% | . | . | -0.6%
Cc1cc(C)cc(NC(=O)c2oc3ccc4c(c3c2C)C(=O)CC(C)(C)O4)c1 | ? | -32.7% | ? | . | . | -2.3%
CCOC(=O)N1CCN(CC(O)COc2ccc(OC)cc2C(C)(C)C)CC1 (configuration not stated) | ? | -2.0% | ? | 7.6% | -2.5% | -1.5%
CCn1c(CNc2nc3ccccc3n2C(C)C)nc2ccccc21 | 14.6µM* | -29.8% | 10.3µM* | -11.5% | -3.7% | ?
COc1ccc(NC(=O)CSc2ccc3nc(-c4ccccc4)cn3n2)c(OC)c1 | 11.6µM* | -19.4% | 9.2µM* | . | . | ?
CC(OC(=O)C1=Cc2ccccc2OC1)C(=O)NCC1CCCO1 (configuration not stated) | ? | 13.9% | -14.8% | -8.9% | -19.1% | 15.9%
O=C(CNC(=O)C12CC3CC(CC(C3)C1)C2)NC1=NCCS1 | ? | -0.7% | ? | 3.2% | -3.9% | -5.3%
C[C@@H](NC(=O)[C@@H]1CCCN1C(=O)[C@@H]1CCCN1C(=O)c1cccc(Cl)c1)c1ccccc1 | -23.7% | . | -17.1% | 9.6% | 6.9% | .
Cc1c(NC(=S)N/N=C/c2cccc(O)c2)c(=O)n(-c2ccccc2)n1C | -8.9% | -0.4% | -4.5% | -0.6% | -5.2% | 14.1%
Cc1cc(/C=C2/SC(=O)N(CC(=O)N3CCOCC3)C2=O)c(C)n1-c1ccccc1F | -10.1% | -0.4% | -9.0% | 16.0% | 8.0% | 12.4%
Cc1ccc(C(=O)NC(=S)Nc2cccc(NC(=O)c3ccccc3)c2)cc1[N+](=O)[O-] | ? | -22.0% | 16.4µM* | -0.8% | 0.8% | ?
Cc1cccc2cc(CN(Cc3ccccc3)Cc3nnnn3Cc3ccccc3)c(=O)[nH]c12 | ? | -3.3% | 12.6µM* | . | . | 2.7%
COc1cc2c(cc1OC)CN(C(=O)c1cccc([N+](=O)[O-])c1)CC2 | 25.9µM* | 5.6% | ? | 6.5% | 6.9% | -9.8%
Cc1nn2c(nc1=O)NNC2(C)C(C)(C)C (configuration not stated) | 0.1% | -49.8% | 17.3% | -21.9% | ? | -19.7%
O=[N+]([O-])c1ccc(C(O)C[n+]2ccccc2)cc1 (configuration not stated) | -3.6% | 6.0% | 9.4% | -20.0% | 1.2% | 10.7%
CCOC(=O)c1c(C)[nH]c(C)c1C(=O)COC(=O)c1cc2ccccc2cc1O | ? | -22.2% | 16.4µM* | -5.1% | ? | ?
C=CCc1cc(C=O)cc(OC)c1OCc1ccc(Cl)cc1 | ? | -7.8% | 18.4µM* | -27.4% | -12.7% | ?
Cc1oc2c(C)c(O)ccc2c(=O)c1-c1cnn(-c2ccccc2)c1 | -27.1% | -72.8% | ? | 8.1% | 2.3% | ?
SMILES | DT40 TDP1 CPT | HepG2 viability | DT40 TDP1 no CPT | HT1080-NT tox | HT1080 IDH1KD tx | TGFb inhibitor
CCCC(CCC)C(N)=O | -0.8% | . | 3.8% | . | . | .
Cc1ccc(Sc2ccc(N3CCCC(C(=O)Nc4ccc(F)cc4F)C3)nn2)cc1 (configuration not stated) | 14.6µM* | -25.6% | 18.4µM* | . | . | -5.0%
COc1cc(OC)c2c(c1C(CCN1CCOCC1)c1ccc(N(C)C)cc1)OC(=O)CC2c1ccc(N(C)C)cc1 (configuration not stated) | 16.4µM* | -26.5% | ? | -4.4% | -13.7% | -22.2%
COc1cccc(C(=O)Nc2ccc3c(cc2=O)[C@@H](NC(C)=O)CCc2cc(OC)c(OC)c(OC)c2-3)c1 | 6.51µM* | -20.1% | 2.91µM* | 5.8µM* | 4.61µM* | ?
CC1CCN(c2oc(-c3ccc(COc4ccccc4)o3)nc2C#N)CC1 | 20.6µM* | -7.5% | 10.3µM* | . | . | 0.7%
CC(=O)C1=C(c2ccc(Cl)c(Cl)c2)N(C(C)=O)n2c(C)nnc2S1 | 2.91µM* | 7.94µM* | 4.11µM* | . | . | ?
COc1ccccc1CNC(=O)c1oc2ccc3c(c2c1C)C(=O)CC(C)(C)O3 | ? | -20.2% | 16.4µM* | . | . | .
COc1ccc(S(N)(=O)=O)cc1C(=O)OCC(=O)N1CCCC(C)C1 (configuration not stated) | 0.1% | -7.6% | -3.7% | 1.5% | 8.4% | 5.1%
Cc1ccc(S(=O)(=O)N(C)CCCC(=O)n2nc(C)cc2C)cc1 | 1.6% | -14.1% | 1.4% | 2.0% | -1.2% | 2.2%
COc1cc(COCC(O)CN2CCN(CCN3C(=O)c4cccc5cccc(c45)C3=O)CC2)cc(OC)c1OC (configuration not stated) | 18.4µM* | -57.5% | 11.6µM* | -20.1% | -22.5% | ?
O=C(NCc1cccs1)c1csc(COCCO)n1 | 3.6% | 2.6% | -1.2% | ? | 14.5% | 43.0%
CCCC(O)c1nc2ccccc2n1CCCOc1ccc(Cl)cc1 (configuration not stated) | 3.66µM* | -40.8% | 3.26µM* | . | . | ?
Cc1nn(Cc2ccc(F)cc2)c2sc(C(=O)Nc3ccccc3N3CCOCC3)cc12 | ? | -4.3% | ? | 1.4% | 10.7% | -8.3%
COc1ccc2[nH]c3c(NCCCOC(C)C)ncnc3c2c1 | ? | -28.5% | ? | ? | ? | -6.3%
Cc1cc(C)cc(-n2c(C)cc(C(=O)C(=O)Nc3ccccc3F)c2C)c1 | 2.9% | -1.9% | 1.0% | . | . | -11.9%
